Data on 6 compounds can be found in PubChem BioAssay (Tox21).

A short description of assay [1]: qHTS assay to identify small molecule antagonists of the vitamin D receptor (VDR) signaling pathway - cell viability counter screen (AID 743225). Note: % is set by controls: 0 for no effect and ±100 for the full control effect; nearly all actives have a fitted effect of over 50% in size. The essentials: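 Cytotoxicity counter screen read by CellTiter-Glo luminescence (30 min, room temperature) in the same wells as the VDR-bla antagonist readout. HEK 293T VDR-UAS-bla cells had 16 h at 37C with compound and 3 nM (final) 1-alpha,25-dihydroxyvitamin D3, then 2 h with FRET substrate.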

The nature of assay [2]: qHTS assay to identify small molecule agonists of the NFkB signaling pathway (AID 1159509; active = well fitted curve in the direction sought with a large enough effect in the signal ratio in the repeat runs, not every such curve was filed as active; the % refers to the signal ratio; note: series mostly up to about 61 µM; % is set by controls: 0 for no effect and ±100 for the full control effect). In a few lines:
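Pathway activation was measured in ME-180 cells stably expressing beta-lactamase under NF-kB response element control. Substrate cleavage was read as the 460/530 nm emission shift after 5 hr compound incubation.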
(qHTS replaces the single test concentration by a dilution series.)

Assay [3] can be described thus: qHTS assay to identify small molecule agonists of the NFkB signaling pathway - cell viability counter screen (AID 1159515; calls by dose curve; note: series mostly up to about 61 µM; % is set by controls: 0 for no effect and ±100 for the full control effect; nearly all actives have a fitted effect of over 55% in size). In a few lines: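 Read by CellTiter-Glo luminescence (30 min, room temperature) in the wells also used for the beta-lactamase FRET read. ME-180 NFkB-bla cells at 2,000 per well were plated overnight, then exposed to compound for 5 hr at 37 C.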

Assay [4] can be described thus: qHTS assay to identify small molecule agonists of the endoplasmic reticulum stress response signaling pathway (AID 1159516; active = well fitted activation curve with a large enough effect in the signal ratio in the repeat runs, not every such curve was filed as active; the % refers to the signal ratio; note: % is set by controls: 0 for no effect and ±100 for the full control effect). The essentials:
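Ratiometric FRET readout (405 nm excitation; 460 and 530 nm emission) of a beta-lactamase gene driven by the ER stress response element, after 2 hr substrate loading. HeLa ESRE-bla cells were seeded overnight and treated with compounds for only 5 hr at 37 C.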

Assay [5] is described as follows: qHTS assay to identify small molecule antagonists of the retinoid-related orphan receptor gamma (ROR-gamma) signaling pathway - cell viability counter screen (AID 1159520). Note: % is set by controls: 0 for no effect and ±100 for the full control effect; nearly all actives have a fitted effect of over 50% in size. The essentials: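 Cytotoxicity was read from cellular ATP (CellTiter-Glo luminescence) after 16 hr at 37 C with 1 uM doxycycline induction. The inducer was added 2 hr after compound transfer to Tet-on ROR gamma CHO cells.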

For assay [6], the target named is Nuclear receptor ROR-gamma (Homo sapiens) (UniProt P51449). Kind of assay: qHTS assay to identify small molecule antagonists of the retinoid-related orphan receptor gamma (ROR-gamma) signaling pathway (AID 1159521; note: top concentration of the series differs between compounds; % is set by controls: 0 for no effect and ±100 for the full control effect; nearly all actives have a fitted effect of over 50% in size). The essentials: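 Antagonist read-out: drop in luminescence (ONE-Glo) from an RORE-LUC reporter in CHO cells with doxycycline-inducible ROR-gamma; 2 hr compound pretreatment, 1 uM doxycycline, 16 hr incubation at 37 C.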

A short description of assay [7]: qHTS assay to identify small molecule agonists of the AP-1 signaling pathway (AID 1159526; calls by dose curve; note: % is set by controls: 0 for no effect and ±100 for the full control effect).
Assay [8] concerns the target Retinoic acid receptor RXR-alpha (Homo sapiens) (UniProt P19793). In words: qHTS assay to identify small molecule agonists of the RXR signaling pathway (AID 1159527; calls by dose curve; note: % is set by controls: 0 for no effect and ±100 for the full control effect; nearly all actives have a fitted effect of over 35% in size). In a few lines: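 Agonist-mode beta-lactamase reporter assay: HEK 293T RXR-alpha-UAS-bla cells treated 16 hr at 37 C with compounds, 9-cis retinoic acid as positive control. LiveBLAzer FRET substrate, 405 nm excitation, 460/530 nm emission.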

A short description of assay [9]: qHTS assay to identify small molecule agonists of the RXR signaling pathway - cell viability counter screen (AID 1159529). Note: series mostly up to about 77 µM; % is set by controls: 0 for no effect and ±100 for the full control effect; nearly all actives have a fitted effect of over 50% in size. The essentials: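 CellTiter-Glo luminescence gave viability in the wells also read for beta-lactamase. Cells (RXR-alpha-UAS-bla HEK 293T, 2% charcoal-stripped FBS medium) had 5 hr plating, then 16 hr compound exposure at 37 C; tetraoctyl ammonium bromide served as positive control.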

A short description of assay [10]: qHTS assay to identify small molecule antagonists of the retinoid acid receptor (RAR) signaling pathway - cell viability counter screen (AID 1159551). Note: % is set by controls: 0 for no effect and ±100 for the full control effect; nearly all actives have a fitted effect of over 35% in size. In a few lines: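 Cytotoxicity counter screen: ATP content quantified by CellTiter-Glo luminescence in C3RL4 cells treated 6 hr at 37 C with compound and retinol (1 uM final). Cells plated at 1,000/well and cultured overnight before dosing.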

A short description of assay [11]: qHTS assay to identify small molecule antagonists of the retinoic acid receptor (RAR) signaling pathway (AID 1159552). The essentials:
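Luminescent RARE reporter read-out in C3RL4 cells: 6 hr co-treatment at 37 C of test compounds with retinol at 1 uM final. Cells plated overnight beforehand; luciferase reagent incubated 30 min at room temperature before reading.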

The nature of assay [12]: qHTS assay to identify small molecule agonists of the retinoic acid receptor (RAR) signaling pathway (AID 1159553). Note: % is set by controls: 0 for no effect and ±100 for the full control effect. The essentials: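 Luminescence was measured 30 min after luciferase reagent addition at room temperature. Before that, C3RL4 reporter cells (1,000 per well, plated overnight) were treated with compound for 6 hr at 37 C and 5% CO2.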
Assay [13] can be described thus: qHTS assay to identify small molecule antagonists of the estrogen related receptor (ERR) signaling pathway from Tox21 library - cell viability counter screen (AID 1224834). Note: % is set by controls: 0 for no effect and ±100 for the full control effect; nearly all actives have a fitted effect of over 30% in size. The essentials: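 CellTiter-Fluor fluorescence, read after 30 min at 37 C, measures viability of ERR cells. Cells plated at 2,000/well and incubated 6 h before pin-tool compound addition, then exposed 17.5 hours at 37 C.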

Assay [14] addresses Luciferin 4-monooxygenase (Photinus pyralis) (UniProt P08659). In words: qHTS assay to identify small molecule inhibitors of firefly luciferase (AID 1224835). Note: series mostly up to about 120 µM; % is set by controls: 0 for no effect and ±100 for the full control effect; nearly all actives have a fitted effect of over 25% in size. In a few lines:
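Inhibition of purified Photinus luciferase is measured by luminescence. Substrate levels (D-luciferin, ATP) sit at their KM values. Each compound is tested in a concentration series.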

Assay [15] in a line: qHTS assay to identify small molecule antagonists of the constitutive androstane receptor (CAR) signaling pathway - cell viability counter screen (AID 1224837). Note: series mostly up to about 92 µM; % is set by controls: 0 for no effect and ±100 for the full control effect; nearly all actives have a fitted effect of over 45% in size. In a few lines: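 Cytotoxicity counter-screen: CellTiter-Fluor fluorescence after 23 h compound exposure (15-point qHTS) in double-stable HepG2-CYP2B6-hCAR cells, with 50 nM CITCO added.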
In assay [16] the target is Nuclear receptor subfamily 1 group I member 3 (Homo sapiens) (UniProt Q14994). In words: qHTS assay to identify small molecule antagonists of the constitutive androstane receptor (CAR) signaling pathway (AID 1224838).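 Note: HepG2 cells stably expressing hCAR with CYP2B6 luciferase reporter stimulated by CITCO; nearly all actives have a fitted effect of over 40% in size.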 Note: potency is the fitted concentration of half-maximal effect. The essentials: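 Antagonism measured as luciferase signal (ONE-Glo, 30 min, room temperature) in CAR-stimulated cells: HepG2-CYP2B6-hCAR double-stable line exposed 24 hr at 37 C to compound in a 15-point series plus 50 nM CITCO.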
Nuclear receptor subfamily 1 group I member 3 (Homo sapiens), sequence (Q14994 whole entry, looked up): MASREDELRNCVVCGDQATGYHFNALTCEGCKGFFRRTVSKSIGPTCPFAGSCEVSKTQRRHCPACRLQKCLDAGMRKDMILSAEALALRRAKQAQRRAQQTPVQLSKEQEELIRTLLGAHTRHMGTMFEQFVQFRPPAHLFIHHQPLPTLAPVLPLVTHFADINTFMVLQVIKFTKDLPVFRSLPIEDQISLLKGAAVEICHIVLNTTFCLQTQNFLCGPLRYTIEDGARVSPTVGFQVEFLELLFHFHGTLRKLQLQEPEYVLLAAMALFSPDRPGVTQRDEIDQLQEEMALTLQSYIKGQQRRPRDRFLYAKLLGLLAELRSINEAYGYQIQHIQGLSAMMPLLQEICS

Assay [17] has the same target. Kind of assay: qHTS assay to identify small molecule agonists of the constitutive androstane receptor (CAR) signaling pathway (AID 1224839).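 Note: HepG2 cells stably carrying human CAR and a CYP2B6 luciferase reporter; series mostly up to about 92 µM; % is set by controls: 0 for no effect and ±100 for the full control effect; nearly all actives have a fitted effect of over 15% in size.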 In a few lines:
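Luminescent ONE-Glo read-out after 24 hr, 37 C exposure of double-stable HepG2-CYP2B6-hCAR reporter cells to a 15-point compound series, in the presence of 0.75 uM PK11195 (final).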

The nature of assay [18]: qHTS assay to identify small molecule agonists of the endoplasmic reticulum stress response signaling pathway - cell viability counter screen (AID 1159517; calls by dose curve). In a few lines:
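ESRE-bla HeLa cells (1,500/well) were plated overnight at 37 C and exposed to compounds for 5 hr. After the 2 hr beta-lactamase substrate read, CellTiter-Glo went into the same wells, and luminescence was read after 30 min at room temperature.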

Assay [19] can be described thus: qHTS assay to identify small molecule agonists of the AP-1 signaling pathway - cell viability counter screen (AID 1159525; calls by dose curve; note: nearly all actives have a fitted effect of over 55% in size). The essentials: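 Intracellular ATP by Cell Titer Glo luminescence (30 min, RT) in the same ME-180 AP-1-bla wells after the 5 h compound exposure at 37 °C. Normalised to tetra n-octyl ammonium bromide and DMSO controls.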
A short description of assay [20]: qHTS assay to identify small molecule agonists of the constitutive androstane receptor (CAR) signaling pathway - cell viability counter screen (AID 1224836). Note: series mostly up to about 92 µM; % is set by controls: 0 for no effect and ±100 for the full control effect; nearly all actives have a fitted effect of over 45% in size. The essentials: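 Cell viability multiplexed with the CAR agonist screen: CellTiter-Fluor fluorescence after 23 hr at 37 C. HepG2-CYP2B6-hCAR cells got compounds at 15 concentrations with PK11195 at 0.75 uM final.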

Inconclusive results are not listed. Unmarked numbers belong to inactive results. Active and inactive are the calls of the source. Unless noted, calls come from the whole dose curve; as a rule, active = well fitted curve in the direction sought with a large enough effect in the repeat runs; inconclusive = weak or mixed curves; inactive = no such curve, though single readings can be large; an effect the other way counts as inactive or inconclusive.

Luciferin 4-monooxygenase (Photinus pyralis), sequence (P08659 whole entry, looked up): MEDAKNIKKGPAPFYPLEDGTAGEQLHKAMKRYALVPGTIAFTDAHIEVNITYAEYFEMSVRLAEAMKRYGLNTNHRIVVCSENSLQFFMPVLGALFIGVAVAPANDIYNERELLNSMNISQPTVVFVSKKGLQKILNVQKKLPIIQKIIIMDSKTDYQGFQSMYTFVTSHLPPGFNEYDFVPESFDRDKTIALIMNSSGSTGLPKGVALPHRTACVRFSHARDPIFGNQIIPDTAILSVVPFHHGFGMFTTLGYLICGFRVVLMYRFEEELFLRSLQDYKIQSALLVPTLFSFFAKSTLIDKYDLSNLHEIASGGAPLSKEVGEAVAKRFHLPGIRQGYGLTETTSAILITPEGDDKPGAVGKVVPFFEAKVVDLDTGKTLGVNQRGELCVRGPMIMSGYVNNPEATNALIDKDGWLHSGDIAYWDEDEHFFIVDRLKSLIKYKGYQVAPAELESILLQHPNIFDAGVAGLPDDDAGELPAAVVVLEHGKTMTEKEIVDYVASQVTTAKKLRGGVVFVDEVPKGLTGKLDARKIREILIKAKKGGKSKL
Retinoic acid receptor RXR-alpha (Homo sapiens), sequence (P19793 whole entry, looked up): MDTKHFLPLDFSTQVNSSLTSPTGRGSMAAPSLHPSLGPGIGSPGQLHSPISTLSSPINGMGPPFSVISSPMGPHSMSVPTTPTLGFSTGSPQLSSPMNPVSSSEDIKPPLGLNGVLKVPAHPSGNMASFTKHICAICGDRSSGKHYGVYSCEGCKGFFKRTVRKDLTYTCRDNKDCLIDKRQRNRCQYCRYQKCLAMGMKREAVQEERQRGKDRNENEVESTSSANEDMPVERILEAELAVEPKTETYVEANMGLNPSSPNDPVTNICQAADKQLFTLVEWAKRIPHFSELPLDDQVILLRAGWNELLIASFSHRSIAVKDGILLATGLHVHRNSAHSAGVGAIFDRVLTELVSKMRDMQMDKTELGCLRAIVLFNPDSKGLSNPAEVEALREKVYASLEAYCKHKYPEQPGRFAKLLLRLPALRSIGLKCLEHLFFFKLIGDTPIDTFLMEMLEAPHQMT

On to `COc1cc(OC)nc(O[C@H](C(=O)O)C(OC)(c2ccccc2)c2ccccc2)n1`, for which the call in assay [1], in assay [2], in assay [3], in assay [4], in assay [5] and in assay [6] was inactive. Further, the outcome in assay [7], in assay [9], in assay [10], in assay [11], in assay [13] and in [15] was inactive. Moreover, the Potency result in [8], in [12], in assay [14], in assay [16] and in assay [17] was “inactive” throughout.
As to `CC(=O)C1C(=O)C=C(C)OC1=O` (stereo not given), the compound was classed as inactive in assay [1], in assay [3], in [4], in assay [18], in assay [5] and in [6]. The call in [19], in [7], in assay [9], in [10], in assay [11] and in [13] was inactive. Besides, the compound was called inactive in assay [20] and in assay [15]. Further, the Potency entry in [8], in [12], in assay [14], in assay [16] and in [17] was “inactive” in each case.
On to `CC(O)CC(C)O` (stereo not given), for which the compound was classed as inactive in assay [1], in assay [2], in assay [3], in assay [4], in assay [5] and in assay [6]. Further, the compound was classed as inactive in assay [7], in [9], in assay [10], in assay [11], in assay [13] and in assay [20]. In addition, the call in assay [15] was inactive. Besides, the Potency entry in assay [8], in assay [12], in [14], in assay [16] and in [17] was “inactive” in each case.
Regarding `N[C@@H](Cc1ccc(O)cc1)C(=O)O`, the viability change, negative = cytotoxic in assay [1] is 7.41% [at 6.95 µM]; in assay [19], 1.17% [at 6.97 µM]; in assay [13] it was 1.55% [at 8.39 µM]. The activation is -0.279% [at 6.95 µM] in [2]; -0.0263% [at 6.95 µM] in [4]; -1.16% [at 6.97 µM] in [7]; 0.71% [at 6.98 µM] in [8]; 0.0879% [at 8.36 µM] in assay [12]; -2.78% [at 8.39 µM] in [17]. Moreover, the activity, negative = cytotoxic in assay [3] is 9.74% [at 6.95 µM]. For the same compound, the activity, negative = cytotoxicity in [5] is 1.78% [at 8.39 µM]. Besides, the values for the activity change, negative = inhibition in assay [6] and in assay [14] were 1.55% [at 8.39 µM] and 1.38% [at 10.5 µM], respectively. The results for the activity change, negative = cytotoxicity in assay [9], in assay [10] and in [15] were 2.08% [at 6.97 µM], -0.852% [at 8.39 µM] and 8.2% [at 8.39 µM], respectively. The activity, negative = inhibition in [11] is 7.5% [at 8.39 µM]; in assay [16], -4.54% [at 8.39 µM].
On to `OCCN1CCOCC1`, for which the compound was classed as inactive in [1], in assay [2], in [3], in assay [4], in [5] and in assay [6]. For the same compound, the outcome in [19], in assay [7], in assay [9], in assay [10], in [11] and in assay [13] was inactive. The compound was called inactive in [20] and in [15]. The Potency result in assay [8], in assay [12], in [14], in assay [16] and in assay [17] was “inactive” in each case.
Take `CC(C)OC(=O)OCOP(=O)(CO[C@H](C)Cn1cnc2c(N)ncnc21)OCOC(=O)OC(C)C`: the call in assay [1], in assay [2], in assay [3], in assay [4], in assay [5] and in [6] was inactive. Further, the compound was classed as inactive in assay [19], in assay [7], in assay [9], in assay [10], in [11] and in assay [13]. Moreover, the call in assay [20] and in assay [15] was inactive. Besides, the Potency result in assay [8], in assay [12], in assay [14] and in [17] was “inactive” throughout. For the same compound, the Potency in [16] was 2.37 µM (active).
